# Shiga inhibitor: Shiga toxin inhibition; inhibition, % at 38.7 µM; actives 9.2% (n = 290,000); Vero cells, Shiga toxin protein synthesis inhibition reporter; in the data active = inhibition mostly above about 28%, no sharp cut-off; inactive = mostly below about 43%; also: 0% is about no effect
# Pf growth 48h: P. falciparum growth inhibition at 48 hours (one generation); P. falciparum luciferase growth in erythrocytes, 48 h; actives 5.9% (n = 310,000); Potency, µM (doses to about 28.7 µM), inactives show at the highest dose activity change, negative = inhibition, most hits filed as inhibitors; also: potency is read from the fitted curve at half-maximal effect; % is scaled to controls: 0 for no effect and ±100 for the full control effect
#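 Parasite viability was followed by luminescence of a genomically integrated firefly luciferase. Cultures held 0.1% parasitemia at 2% hematocrit (final), incubated under 5% CO2 at 37 C.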
# Pf growth 96h: P. falciparum growth inhibition at 96 hours. P. falciparum luciferase reporter growth, 96 h. actives 6.9% (n = 320,000). Potency, µM (titrated, usually from 28.7 µM), inactives show top-dose activity change, negative = inhibition, hits mostly inhibitors; also: potency is read from the fitted curve at half-maximal effect; % is scaled to controls: 0 for no effect and ±100 for the full control effect
#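 Readout is luminescence from an integrated firefly luciferase in P. falciparum. Red cells, 2% hematocrit and 0.05% parasitemia final, were cultured with compound through two parasite generations (96 hours) at 37 C, 5% CO2.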
# Cycloheximide cs: counter-screen hit for Shiga toxin inhibitors, cycloheximide; cell reporter, cycloheximide protein synthesis inhibition counterscreen; max response, %; actives 12% (n = 300,000); in the data active = max response mostly above about 13%, no sharp cut-off; inactive = mostly below about 14%; also: read at 38.3 µM for the half of the compounds with a filed dose; 0% is about no effect
# HCV inhibitor: blocks hepatitis C virus; Potency, µM (highest dose often 41.8 µM), inactives show at the top dose activity change, negative = inhibition, usual class: inhibitors; actives 3.4% (n = 340,000); Huh7.5.1 HCVcc-Cre infection, luciferase reporter, 44 h; AID 651820; also: potency is read from the fitted curve at half-maximal effect; % is scaled to controls: 0 for no effect and ±100 for the full control effect
#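 Antiviral activity was scored by luciferase reporter output from cells infected with HCVcc-Cre (~0.5 moi) in presence of compound, 44 h infection period, cells seeded 1,000/well 4 h prior.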
# HCMV inh: human cytomegalovirus inhibition; AID 1259415; actives 4.5% (n = 410,000); HFF cells, HCMV-luciferase reporter, 72 h; stronger effect = lower value; activity change, negative = inhibition, % at 57.5 µM; in the data active = activity change below about -60%; inconclusive = no clear call, values can overlap the other calls; inactive = above about -39%; also: % is scaled to controls: 0 for no effect and ±100 for the full control effect
#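 Luciferase read-out from HCMV-luciferase-infected HFFs (MOI 1 PFU/cell) 72 h post infection at 37C; compounds added after 16 h cell attachment; activity normalized between buffer-only basal and Salinomycin (10uM) inhibitor controls.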
# The depositor's hits bear a star; i = inactive; ? = inconclusive; nt = no result shown; ! = not confirmed by another sample; [ ] = remark or other dose. Most compounds without a hit are left out; they make up all but 21% or so of the library. Unless noted, calls follow the shape of the dose curve; as a rule, active = well fitted inhibition curve with a large enough effect; inconclusive = small, poorly fitted or top-dose-only effect, or another doubt; inactive = no such curve, though single readings can be large or run the other way.
SMILES,Shiga inhibitor,Pf growth 48h,Pf growth 96h,Cycloheximide cs,HCV inhibitor,HCMV inh
Nc1nc(Nc2cccc3ccccc23)nc(C2CCCC2=O)n1 (stereo not drawn),26,4%,4%,-3,nt,34
Cc1cc(Nc2nc3ccccc3nc2Cl)n(-c2ccc([N+](=O)[O-])cc2)n1,-17,nt,1µM*,1,?,43
COc1cccc(-c2nc(CS(=O)(=O)CC(=O)Nc3ccc(C(C)=O)cc3)c(C)o2)c1,-13,-14%,0%,-9,11µM*,10
Fc1ccccc1CNCc1ccc2c(c1)OCO2,22,5%,?,19*,5%,42
CC(C)(C)c1ccc(S(=O)(=O)Nc2cccc(C3OCCCO3)c2)cc1,10,4%,39%,-1,?,-34
CC(=O)Nc1ccc(OCc2cccc3ccccc23)cc1,-2,0%,?,7,-13%,-79*
Cc1ccccc1Sc1ccc([N+](=O)[O-])cn1,nt,nt,nt,nt,-22%,-2
COc1ccc(CC(=S)NCCc2ccccc2)cc1,nt,12%,0%,14*,8%,14
COc1cccc(NC(=O)CC(=O)c2ccccc2)c1,100*,5%,129%,59*,?,73
CC1(C)CC(=O)CC2(C1)NCC(c1ccccc1)c1c2[nH]c2ccccc12 (stereo not drawn),-2,5.9µM*,10µM*,-3,4%,41
CSCCC(NC(=O)/C(=C/c1ccc(F)cc1)NC(C)=O)C(=O)O (stereo not drawn),-21,4%,-3%,-4,4%,-39
Cc1ccccc1NC(=O)Nc1ccccn1,nt,32%,?,28*,-5%,38
Cc1cc(C)cc(N(CCC#N)C(=O)CSC2=Nc3ccccc3C3CC=NN23)c1 (stereo not drawn),3,13µM*,12µM*,13,-17%,5
CCOC(=O)c1ccc(NC(=O)CN2C(=O)c3cccnc3Sc3ccccc32)cc1,nt,nt,nt,nt,nt,17
O=C(NC1CCCCC1)C(c1ccncc1)N(C(=O)c1ccco1)c1ccc(F)cc1 (stereo not drawn),4,-14%,0%,-6,4%,6
C[C@@H](c1ccccc1)N1C[C@H]2CCCN2c2cc(Br)ccc2S1(=O)=O,nt,nt,nt,nt,11µM*,-13
Cc1nc2nc(C)c(CCC(=O)N3CCN(c4ccccn4)CC3)c(C)n2n1,2,-3%,13%,-3,15%,-8
Clc1ccc(CNc2ccccn2)cc1,55*,39%,37%,31*,10%,9
O=C(O)c1ccc(Cn2cnc3c(=O)[nH]cnc32)cc1,nt,nt,nt,nt,28%,1
O=C(NCCc1c[nH]c2ccccc12)/C(=C/c1ccco1)NC(=O)c1ccco1,-6,-1%,0.29µM*,-1,10%,8
COc1ccc(-c2nn3c(-c4ccccc4C)nnc3c3ccccc23)cc1,nt,nt,nt,nt,nt,-28
COc1ccc(OC)c(CNC(=O)c2ccccc2NC(=O)c2nsc3ccccc23)c1,nt,nt,nt,nt,nt,24
N#Cc1ccc(Nc2ccccc2)c(N)c1,-9,28%,?,4,-2%,8
Cc1ccc(N2CC(NC(=O)c3ccco3)CC2=O)cc1C (stereo not drawn),nt,nt,nt,nt,nt,-18
COc1ccc(NC(=O)c2ccc(NC(=O)c3cccs3)cc2)cc1,1,-8%,76%,9,?,-2
SMILES,Shiga inhibitor,Pf growth 48h,Pf growth 96h,Cycloheximide cs,HCV inhibitor,HCMV inh
COc1cccc2c1cc1c(=O)n(CC(=O)NCc3ccc(N(C)C)cc3)nc(C)n12,nt,nt,nt,nt,nt,-16
Cc1ccc(Nc2nc3c(s2)CCC3)c(C)c1,56*,-13%,-52%,32*,-11%,71
CCOC(=O)Cn1c(=O)c(-c2cc(Br)ccc2N)nc2ccccc21,-5,64%,32%,-2,-15%,0
CN(CC(=O)Nc1ccccc1Cl)C(=O)c1cccc(S(=O)(=O)N2CCN(c3ccc(F)cc3)CC2)c1,139*,-16%,?,58*,5.6µM*,-80*
CCOc1ccccc1NC(=O)C1CCN(S(=O)(=O)c2ccccc2)CC1,nt,nt,nt,nt,nt,-18
C/C(=N\NC(=O)c1ccccc1)c1c(C)[nH]n(-c2ccccc2)c1=O,61*,-2%,-11%,49*,?,-97*
CCN1/C(=C/c2ccc3cc(C)ccc3[n+]2CC)Sc2cc(C)ccc21,-21,?,?,2,2.5µM*,-100*
O=C(CN1CCN(CC(=O)Nc2ccccc2Cl)CC1)NCC1(N2CCOCC2)CCCCC1,nt,10µM*,?,nt,?,1
Cc1ccc(NC(=O)C(OC(=O)c2ccc(C=O)cc2)c2ccccc2)cc1Cl (stereo not drawn),5,-9%,?,15*,-7%,nt
O=C(N/N=C\c1c(O)ccc2ccccc12)c1cncc(Br)c1,-7,2.9µM*,2.3µM*,0,?,-100*
COc1cccc(-c2nc(NC(C)(C)C)c3ccccc3n2)c1O,9,10µM*,?,-2,?,11
CCC(C(=O)NCc1ccc(F)cc1)N(Cc1cccs1)C(=O)c1snc(C(N)=O)c1N (stereo not drawn),-9,-21%,11%,-1,-18%,11
Cc1ccc(NC(=O)Cn2c(-c3nonc3N)nc3ccccc32)c(Br)c1,nt,nt,nt,nt,nt,9
Cc1ccc(OCC(O)Cn2c3ccccc3c3ccccc32)cc1 (stereo not drawn),21,9.3µM*,?,-4,?,-34
Cc1cccc2c1nc(-c1ccccc1)n1nnnc21,-25,19%,14%,3,-29%,-60*
COc1ccc([C@]23Cc4cc(C#N)ccc4C(O2)c2c(c4ccc(OC)cc4oc2=O)O3)cc1,i,?,?,-3,nt,nt
O=C(N/N=C/c1c[nH]c2ccccc12)c1cc(-c2cccc3ccccc23)n[nH]1,27,1%,-9%,19*,?,-33
CCOc1ncccc1C(=O)OCC(=O)Nc1cc(C(C)(C)C)ccc1OC,nt,nt,nt,nt,-23%,-1
Oc1ccc(NCc2ccc(OCc3ccccc3)cc2)cc1,153*,1%[0.00184 µM],3%,50*,-23%,-63*!
O=C(COC(=O)c1ccccc1Nc1cccc(C(F)(F)F)c1)NCc1ccco1,36,-6%,1%,17*,?,7
C[C@H](CCC(=O)O)[C@H]1CC[C@H]2[C@@H]3[C@H](O)C[C@@H]4C[C@H](O)CC[C@]4(C)[C@H]3C[C@H](O)[C@]12C,-8,9.3µM*!,12µM*!,-3,13%,110
COc1cccc2sc(N3CCN(C(=O)c4ccc([N+](=O)[O-])o4)CC3)nc12,nt,0.83µM*,0.74µM*,nt,7.9µM*,nt

# Screening data: PubChem, National Center for Advancing Translational Sciences (NCATS)
